Assay results taken from PubChem BioAssay (NCI).
The panel holds about 79,000 compounds, 15% with a hit somewhere; the sample as a whole holds those more often. Rule as the data show it: active = growth inhibition above about 70%; inactive = the rest.

Legend:
[1] = NCI Yeast Anticancer Drug Screen. Data for the rad50 strain (AID 155);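 also: 0% = growth of vehicle-only cultures of the same strain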; conditions: S. cerevisiae rad50 strain growth inhibition; at 50.0 µM; stronger effect = higher value
Summary of the method: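 Compounds were tested on a yeast strain with an engineered DNA damage repair alteration; the reported value is growth inhibition normalised to vehicle treatment.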

[2] = NCI Yeast Anticancer Drug Screen. Data for the mec2-1 strain (AID 157); conditions: S. cerevisiae mec2-1 strain, at 50.0 µM, stronger effect = higher value
Summary of the method: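 Test agents were screened against the mec2-1 yeast strain, with defined DNA repair or cell cycle alteration. Growth was scored as inhibition against vehicle-only controls.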

[3] = NCI Yeast Anticancer Drug Screen. Data for the sgs1 mgt1 strain (AID 161);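 also: 0% = growth of cultures given vehicle only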; conditions: S. cerevisiae sgs1 mgt1 strain, at 50.0 µM, stronger effect = higher value
Summary of the method: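 Test agents were incubated with a DNA-repair-mutant yeast strain. Growth was then read and compared against vehicle-treated controls.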

[4] = NCI Yeast Anticancer Drug Screen. Data for the cln2 rad14 strain (AID 165);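 also: 0% = growth equal to vehicle treated cultures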; conditions: S. cerevisiae cln2 rad14 strain, at 50.0 µM, stronger effect = higher value
Summary of the method: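 Growth of compound-exposed yeast (cln2 rad14 genotype) measured and expressed as inhibition relative to vehicle.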

[5] = NCI Yeast Anticancer Drug Screen. Data for the bub3 strain (AID 167); conditions: S. cerevisiae bub3 mutant strain, at 50.0 µM, stronger effect = higher value
Summary of the method: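 Growth of a checkpoint-deficient yeast mutant is measured after compound exposure. Values represent inhibition relative to vehicle.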

[6] = NCI Yeast Anticancer Drug Screen. Data for the mlh1 rad18 strain (AID 175); conditions: S. cerevisiae mlh1 rad18 strain growth inhibition; at 50.0 µM; stronger effect = higher value
Summary of the method: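 In this whole-cell yeast screen, a strain with altered DNA damage repair is challenged with compound, and its growth is measured against matched vehicle-treated controls.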

Measured: growth inhibition

Cc1cc2c(=O)c3ccccc3oc2c(C#N)c1C
inactive: [1] 19.6% | [2] 8.25% | [3] 9.2% | [4] -15.4% | [5] 18.3% | [6] 16.9%

CC1c2c(ccc3c2CCC=C3)CCC1CC1=CCCc2ccc3ccccc3c21 (stereo not drawn)
inactive: [1] 6.7% | [2] -1.6% | [3] 1.1% | [4] -13.3% | [5] 0.1% | [6] 9.85%

CCCCCCCC(N)=O
inactive: [1] 15.7% | [2] -28.1% | [3] 8.4% | [4] 12.4% | [5] -11.6% | [6] -10.3%

COc1ccc(/C=C(\C(C)=O)C(=O)Nc2ccccc2)cc1
inactive: [1] 21.1% | [2] 16.4% | [3] 22.2% | [4] 39.1% | [5] 6.2% | [6] 25.4%

CCCCCCCCCCCCC(F)C(=O)OCC1OC(n2cc(C)c(=O)[nH]c2=O)CC1N=[N+]=[N-] (stereo not drawn)
inactive: [1] 3.25% | [2] -15.7% | [3] 36.4% | [4] -14.8% | [5] 10.7% | [6] 14.8%

CCOC(=O)c1ccc([N+](=O)[O-])cc1
inactive: [1] -9.55% | [2] -12% | [3] -17.4% | [4] -29.2% | [5] -18.6% | [6] 21.1%

COC(=O)/C(C#N)=C1\NC(=O)c2ccccc21
inactive: [1] 30.1% | [2] 16.1% | [3] 11.6% | [4] 30.8% | [5] 11.5% | [6] 26%

CCC(=O)n1ncc2ccc([N+](=O)[O-])cc21
inactive: [1] 3.45% | [2] 5.15% | [3] -2.8% | [4] -105% | [5] -4.45% | [6] -7.5%

CC(=O)OC1(C(=O)O)CCCCC1
inactive: [1] 5.8% | [2] 14% | [3] -0.05% | [4] -19.9% | [5] 5.25% | [6] 9.65%

O=C(O)CCCCn1cnc2c(=S)nc[nH]c21
inactive: [1] -6.1% | [2] -5.85% | [3] -13.7% | [4] -7.3% | [5] -44% | [6] -5%

CC(=O)C(C(c1ccccc1)N1CCOCC1)N1CCOCC1 (stereo not drawn)
inactive: [1] 12.1% | [2] -0.8% | [3] -24% | [4] 1.15% | [5] -23.2% | [6] 6.25%

O=C(NCCc1[nH]nc2c1C(=O)C=C(Nc1ccccc1)C2=O)OCc1ccccc1
inactive: [1] -29.7% | [2] -15.8% | [3] -32.4% | [4] -21.9% | [5] -29.1% | [6] -52.8%

Cc1nc(N)c(-c2ccccc2)s1
inactive: [1] 18.1% | [2] -15.9% | [3] 7.2% | [4] -11.2% | [5] -7.85% | [6] 11.9%

CC(=O)NNc1nc(C)c(C(=O)/C=C/C=C/c2ccccc2)s1
inactive: [1] -3.8% | [2] 39% | [3] 10.7% | [4] 10.3% | [5] 13.1% | [6] -21.8%

Oc1ccccc1C=Nc1ccccc1N=Cc1ccccc1O.[Zn]
inactive: [1] 6.45% | [2] 4% | [3] -3.45% | [4] 26.5% | [5] -4.05% | [6] 12.9%

CCCC(O)C(C)[N+](=O)[O-] (stereo not drawn)
inactive: [1] 7.25% | [2] 4.5% | [3] -0.65% | [4] 4.75% | [5] 4.2% | [6] 0.6%

COc1cccc2c1OC(=O)C(S(=O)(=O)c1ccccc1)C2 (stereo not drawn)
inactive: [1] -7.8% | [2] -3.95% | [3] 5.5% | [4] -37.5% | [5] -7.25% | [6] -3.65%

COc1cc2nncc(SCc3ccc(Cl)cc3)c2cc1OC
inactive: [1] -1% | [2] 4.2% | [3] -0.55% | [4] -11% | [5] 15.5% | [6] 4.05%

c1ccc(C(=NN(CCCCN(N=C(c2ccccc2)c2ccccc2)c2ccccc2)c2ccccc2)c2ccccc2)cc1
inactive: [1] 28.6% | [2] 21.4% | [3] -11.6% | [4] 6.4% | [5] 0.05% | [6] 19.9%

CSc1cc(C)n2nnnc2n1
inactive: [1] 1.25% | [2] -11.9% | [3] -3.2% | [4] -27.2% | [5] -3.75% | [6] -0.3%

CC(=O)OC1=C(C)C2=C3OC(=O)C(C)=C3CC[C@@]2(C)[C@@H](Cl)[C@@H]1Cl
inactive: [1] 40.9% | [2] -45.9% | [3] -2.6% | [4] -5.85% | [5] -15.2% | [6] -57.9%

CCCCCCOCC(=O)O
inactive: [1] -6.75% | [2] -11.2% | [3] -7.25% | [4] -19.8% | [5] -10.4% | [6] -13.7%

BrC1CC1(c1ccccc1)c1ccccc1 (stereo not drawn)
inactive: [1] 0.1% | [2] 0.35% | [3] -3.5% | [4] -6.4% | [5] 3.65% | [6] -0.3%

CCc1ccccc1NC(=O)C1=C(C)NC(C)=C(C(=O)Nc2ccccc2CC)C1c1ccc2c(c1)OCO2
inactive: [1] -9.35% | [2] 3.6% | [3] -2.4% | [4] -7.8% | [5] -0.75% | [6] -4%

CC(=O)/C=C/C1=C(C)CCCC1(C)C (tested in a mixture with another compound)
inactive: [1] 19.7% | [2] 1% | [3] 9.2% | [4] -3.25% | [5] 24.3% | [6] 5.7%

COC(=O)n1c(CBr)c(Br)c2ccccc21
inactive: [1] 26.3% | [2] -2.15% | [3] -3.65% | [4] -3.8% | [5] 4.9% | [6] 1.5%

CN(C)N1C(=O)c2ccccc2NC1c1ccccc1 (stereo not drawn)
inactive: [1] -19.2% | [2] -1.35% | [3] 29.6% | [4] 2% | [5] 18.9% | [6] 5.15%

Cc1cc2nc3c(=O)[nH]c(=O)nc-3n(CCN(CCO)CCO)c2cc1Cl
inactive: [1] 58.9% | [2] 7.95% | [3] 48.3% | [4] 14.8% | [5] 1.55% | [6] 17.8%

Cc1c[n+]([O-])cc(C)c1N=Nc1ccc(N(C)C)cc1
inactive: [1] 2.55% | [2] -7.7% | [3] -7.95% | [4] 11.1% | [5] 11.9% | [6] 18.2%

COCc1nc2c(=O)[nH]c(N)nc2[nH]c1=O
inactive: [1] 2.55% | [2] -3.55% | [3] -4.8% | [4] -0.25% | [5] 1.7% | [6] 1.1%

CN(c1ccccc1)c1cc2nc3ccccc3nc2cc1O
inactive: [1] 15.3% | [2] 17.4% | [3] 4.3% | [4] 14.3% | [5] 2% | [6] -1.6%

OCC(O)C(OC1OC(CO)C(O)C(O)C1O)c1nn(-c2ccc(F)cc2)c2nc3cc(Cl)c(Cl)cc3cc12 (stereo not drawn)
inactive: [1] 13.6% | [2] -10.1% | [3] -26.8% | [4] 29.9% | [5] 6.45% | [6] -1.55%

O=C(O)C1C=CC2OC2C1C(=O)O (stereo not drawn)
inactive: [1] 2.9% | [2] -28.2% | [3] -5.95% | [4] -31.9% | [5] 1.1% | [6] 4.7%

Cc1ccc(Cl)cc1NC(=O)Oc1ccccc1C(=O)OCc1ccccc1
inactive: [1] -31.9% | [2] -1.55% | [3] 18.5% | [4] -37.3% | [5] 20.2% | [6] 19.9%

COC(=O)NS(=O)(=O)CC(=O)c1ccccc1
inactive: [1] 10.2% | [2] -0.3% | [3] -1.55% | [4] 8.9% | [5] 1.3% | [6] 9.9%

CC(=O)c1cccc(F)c1C(C)c1ccc2ccccc2c1 (stereo not drawn)
inactive: [1] -3.85% | [2] 0.6% | [3] -8.8% | [4] 3.35% | [5] 15.4% | [6] 1.65%

O=C1CCCC(=S)N1
inactive: [1] 3.1% | [2] 4.2% | [3] 9.35% | [4] 16.8% | [5] 14.3% | [6] 6.1%

CCCCCCCC/C=C\CCCCCCCC(=O)O
inactive: [1] 10.1% | [2] -23.1% | [3] -2.2% | [4] -22.9% | [5] -27.1% | [6] -15.7%
